# PubChem BioAssay AID1835 (Johns Hopkins Ion Channel Center, 2009)
# Out of some 2,400 compounds screened, about 750 (31%) were called active. This is one part of the list. Values without a mark were called inactive.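 The calls were made as follows: active = median signal gain over dofetilide-blocked control wells reaching their mean plus 3 SD, so readout 1 at least 0; inactive = the rest.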
# Molecular target: Voltage-gated inwardly rectifying potassium channel KCNH2 (Homo sapiens) (UniProt Q12809)
# Sequence (Q12809 whole entry, looked up): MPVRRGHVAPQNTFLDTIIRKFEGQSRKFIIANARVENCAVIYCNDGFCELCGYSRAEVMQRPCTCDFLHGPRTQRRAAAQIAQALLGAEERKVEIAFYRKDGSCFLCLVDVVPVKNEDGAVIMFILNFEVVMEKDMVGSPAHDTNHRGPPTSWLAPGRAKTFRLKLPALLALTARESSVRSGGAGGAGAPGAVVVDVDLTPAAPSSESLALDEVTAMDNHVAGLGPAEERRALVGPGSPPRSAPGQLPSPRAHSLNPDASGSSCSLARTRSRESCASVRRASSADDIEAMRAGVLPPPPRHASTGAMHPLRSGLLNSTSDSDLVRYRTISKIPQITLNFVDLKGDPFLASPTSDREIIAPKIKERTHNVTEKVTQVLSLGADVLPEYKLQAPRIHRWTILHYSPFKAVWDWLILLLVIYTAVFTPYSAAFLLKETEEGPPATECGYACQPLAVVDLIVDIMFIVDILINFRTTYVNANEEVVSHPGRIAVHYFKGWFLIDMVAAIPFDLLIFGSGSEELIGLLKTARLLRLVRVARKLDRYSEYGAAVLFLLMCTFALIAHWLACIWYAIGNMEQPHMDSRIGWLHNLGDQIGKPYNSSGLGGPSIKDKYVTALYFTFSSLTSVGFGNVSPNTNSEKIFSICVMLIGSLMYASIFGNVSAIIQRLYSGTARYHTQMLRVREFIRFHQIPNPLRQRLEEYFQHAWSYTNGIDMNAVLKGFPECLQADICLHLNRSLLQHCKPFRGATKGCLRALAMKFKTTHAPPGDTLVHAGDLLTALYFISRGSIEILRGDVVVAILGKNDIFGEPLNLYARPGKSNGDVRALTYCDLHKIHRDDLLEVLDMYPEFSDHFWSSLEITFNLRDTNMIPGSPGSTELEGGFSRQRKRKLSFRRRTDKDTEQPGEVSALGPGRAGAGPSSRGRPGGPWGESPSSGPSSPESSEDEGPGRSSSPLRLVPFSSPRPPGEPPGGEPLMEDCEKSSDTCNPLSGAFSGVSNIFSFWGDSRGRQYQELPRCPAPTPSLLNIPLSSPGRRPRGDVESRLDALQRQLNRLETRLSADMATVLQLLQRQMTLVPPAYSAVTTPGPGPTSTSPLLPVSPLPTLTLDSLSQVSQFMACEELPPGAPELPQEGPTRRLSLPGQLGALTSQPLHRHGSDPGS
# Experiment: hERG protection against dofetilide inhibition, confirmation, cell-based, thallium flux, duplicate retest, dofetilide IC70 (AID 1835)
# Conditions: hERG cell line, FluxOR thallium flux, dofetilide-blocked; at 10 µM; hits give high values
row,Structure (SMILES),"activity increase over dofetilide control, less the hit threshold"
1,CNC(=S)N/N=C/c1cc(Br)cc(Br)c1O,-3%
2,O=C(COc1ccc(C(=O)c2ccccc2)cc1)Nc1cccnc1,4% (active)
3,COc1ccc(-c2ccc3c(N)c(C(=O)c4ccc(OC)c(OC)c4)sc3n2)cc1,-9%
4,Fc1ccc(N2CCN(c3ccc4c(C(F)(F)F)cc(C(F)(F)F)nc4n3)CC2)cc1,-8%
5,Cc1cccc(NC(=S)NC(=O)c2cc(-c3ccccc3)nc3ccccc23)c1,8% (active)
6,COc1cccc(N2CC(C(=O)Nc3nnc(SCC(=O)NCC4CCCO4)s3)CC2=O)c1 (stereo not drawn),-4%
7,CC(C)(C)OC(=O)NCCCC(CCCNC(=O)OC(C)(C)C)C(=O)O,-22%
8,COCC(=O)N(Cc1ccco1)c1nnc(C2CCOC2)s1 (stereo not drawn),-19%
9,Oc1c(N=NC(=S)Nc2ccccc2F)c2ccccc2n1Cc1ccccc1,36% (active)
10,C=CCSc1nc2sc3c(c2c(=O)n1CC)CCc1ccccc1-3,-4%
11,O=C(O)Cc1cc(I)c(Oc2ccc(O)c(I)c2)c(I)c1,18% (active)
12,COc1ccc(C(=O)O)cc1S(=O)(=O)Nc1cccc(C(F)(F)F)c1,-4%
13,CC(C)C12CN3CC(C(C)C)(CN(C1)C31C(=O)Nc3ccccc31)C2=O (stereo not drawn),-24%
14,COc1ccc(C(=O)NCC(=O)OCn2nnc3ccccc3c2=O)cc1OC,-24%
15,Cn1nnnc1SCC(=O)NC1CCCc2ccccc21 (stereo not drawn),-21%
16,CC(C)(C)c1ccc(/C=C/C(=O)N2CCCCC2)cc1,5% (active)
17,COc1ccc(C(=O)NNC(=O)C(=O)NC2CCCCC2)cc1,5% (active)

row,Structure (SMILES),"activity increase over dofetilide control, less the hit threshold"
1,CC(C)c1nc2sc3c(=S)nc[nH]c3c2c2c1CCC2,52% (active)
2,CCc1ccc(C(C)NC(=O)C2CCCC2)cc1 (stereo not drawn),1% (active)
3,Cc1cccc(C)c1NC(=O)Cn1cnc2c(=O)n(C)c(=O)n(C)c21,-17%
4,COc1ccc(NC(=O)c2ccc(COCC(F)(F)C(F)F)cc2)cc1,-14%
5,COc1ccccc1Nc1nnc(SCC(=O)Nc2nc(-c3ccc(F)cc3)cs2)s1,-24%
6,Cc1ccc(C(C)C)cc1S(=O)(=O)NC1CC(C)(C)NC(C)(C)C1,-15%
7,CC1=NN(C(=O)c2cc(C)nn2C)C(O)(C(F)(F)F)C1 (stereo not drawn),-14%
8,CCOc1ccc2nc(/N=C/c3c(C)[nH]n(-c4ccccc4)c3=O)sc2c1,100% (active)
9,NC(=O)C1CCN(C(=O)CCC(=O)c2ccc(F)cc2)CC1,-4%
10,CSc1ccc(C2NN=C(c3ccccc3)S2)cc1 (stereo not drawn),-11%
11,COc1ccc(C(=O)N(CN2CCCC2=O)c2ccc(C)cc2)cc1,-1%
12,CCC(C)(C)NC(=O)c1ccc(Sc2nncn2C)c([N+](=O)[O-])c1,-4%
13,Cc1cc(C)cc(NC(=O)CSc2nnc(CN3CCOCC3)n2C)c1,-13%
14,Cc1ccc(Nc2nc(-c3ccncc3)cs2)cc1,-8%
15,Fc1ccc2c(c1)C(c1ccncc1)=NNC(c1cccnc1)=N2,-13%
16,NC(=O)Cn1nnc(-c2ccc(CN3CCCCC3)cc2)n1,-23%
